Shown are actives, neighbours in structure and some others; about 9% of the full set was active somewhere.
IMPase Li cell = membrane-permeable IMPase blocker, potentiated with lithium; actives 0.35% (n = 210,000); CHO-M1 cells, IP1 TR-FRET (IP-One), carbachol + lithium; Potency, µM (titrated, usually from 59.4 µM), without a hit: at the top dose activity, negative = IMPase inhibition, actives largely listed as inhibitors; active = well fitted curve in the direction sought with a large enough effect; inconclusive = small, poorly fitted or top-dose-only effect, or another doubt; inactive = no such curve, though single readings can be large; an effect the other way counts as inactive or inconclusive;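 note: IP1 builds up when IMPase is blocked and the TR-FRET signal falls; plate controls were basal vehicle for no effect and high inhibitor control for full effect; nearly all actives have a fitted effect of over 50% in size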
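Test compounds were applied to CHO-M1 cells previously cultured for 16–30 h at 2000 per well. A small lithium amount accompanied them; after 30 min at 37C, IP1 was quantified by TR-FRET.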
KinaseGlo FLuc = counter-screen: inhibitors of Kinase-Glo firefly luciferase; Q27757; Kinase-Glo luciferase, ATP luminescence, 8 min; Potency, µM (series often up to 38.3 µM), for the others: at the highest dose activity change, negative = inhibition, actives largely listed as inhibitors; actives 0.28% (n = 200,000); active = well fitted curve in the direction sought with a large enough effect; inconclusive = small, poorly fitted or top-dose-only effect, or another doubt; inactive = no such curve, though single readings can be large; an effect the other way counts as inactive or inconclusive; note: nearly all actives have a fitted effect of over 60% in size
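Compound is pinned into ATP-containing buffer (10 uM ATP, imidazole pH 7.2, 7 mM MgCl2). Kinase-Glo luciferase reagent is then added. Light output is recorded following an 8-min room-temperature incubation.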
HPGD inh = blocks human HPGD enzyme activity. purified HPGD, NADH fluorescence kinetic, PGE2 substrate. P15428. Potency, µM, without a hit: top-dose activity change, negative = inhibition, usual class: inhibitors. actives 4.3% (n = 150,000)
Target sequence (P15428 whole entry, looked up): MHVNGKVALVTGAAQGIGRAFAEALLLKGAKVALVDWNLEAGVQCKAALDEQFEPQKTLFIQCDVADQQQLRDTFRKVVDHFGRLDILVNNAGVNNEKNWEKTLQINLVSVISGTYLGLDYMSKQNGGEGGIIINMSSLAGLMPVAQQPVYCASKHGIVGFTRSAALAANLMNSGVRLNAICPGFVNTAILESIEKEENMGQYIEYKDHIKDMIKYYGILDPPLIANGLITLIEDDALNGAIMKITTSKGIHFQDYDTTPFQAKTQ
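20 nM HPGD preincubated 15 min at room temperature with compound in 50 mM Tris-HCl pH 8, 0.01% Tween 20. Started with 1 mM NAD+ and 30 uM prostaglandin E2; NADH fluorescence (360/450 nm) read 5 times over 30-s intervals, last minus first.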
Lamin A splicing = modulators of lamin A splicing; AID 1487; actives 0.01% (n = 200,000); Potency, µM (series often up to 46.1 µM), for the others: at the highest dose ratio change, negative = inhibition, usual class: inhibitors; HeLa LMNA splicing GFP/RFP minigene ratio, 48 h; active = well fitted inhibition curve with a large enough effect in the signal ratio, with a control signal flat, not every such curve was filed as active; inconclusive = small, poorly fitted or top-dose-only effect, or effect the other way, or a change in a side signal; the % refers to the signal ratio
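Read-out is the ratio of GFP to DsRed2 object intensity, acquired by 488 nm laser-scanning cytometry on HeLa lamin A-EGFP minigene reporter cells. Compound incubation 48 hrs at 37 °C in Opti-MEM with 2% FBS; DMSO 0.5% final.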
ALDH1A1 block = inhibitors of human aldehyde dehydrogenase 1A1; P00352; Purified ALDH1A1, NADH fluorescence, propionaldehyde substrate; Potency, µM (series often up to 75.3 µM), without a hit: at the highest dose activity, negative = inhibition, usual class: inhibitors; actives 7.3% (n = 220,000);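 note: plate controls were no enzyme wells and a reference inhibitor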
Target sequence (P00352 whole entry, looked up): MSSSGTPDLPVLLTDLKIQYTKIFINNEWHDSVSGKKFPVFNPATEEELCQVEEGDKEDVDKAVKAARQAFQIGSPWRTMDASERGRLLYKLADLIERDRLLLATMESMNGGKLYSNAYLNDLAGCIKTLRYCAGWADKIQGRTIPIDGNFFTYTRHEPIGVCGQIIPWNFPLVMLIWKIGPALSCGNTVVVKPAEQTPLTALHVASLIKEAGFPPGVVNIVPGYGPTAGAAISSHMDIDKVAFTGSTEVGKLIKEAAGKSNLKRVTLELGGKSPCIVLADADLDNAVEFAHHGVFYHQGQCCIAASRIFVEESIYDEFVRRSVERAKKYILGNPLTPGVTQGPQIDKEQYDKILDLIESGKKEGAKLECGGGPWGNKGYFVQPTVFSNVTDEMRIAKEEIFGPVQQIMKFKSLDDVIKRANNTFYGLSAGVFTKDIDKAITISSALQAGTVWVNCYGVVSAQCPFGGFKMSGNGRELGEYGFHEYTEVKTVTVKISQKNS
Numbers without * were called inactive; ? = inconclusive; . = no result shown; [ ] = remark or other dose. Unless noted, calls come from the whole dose curve; as a rule, active = well fitted inhibition curve with a large enough effect (not every such curve was filed as active); inconclusive = small, poorly fitted or top-dose-only effect, or another doubt; inactive = no such curve, though single readings can be large or run the other way. Unless noted, % is set by controls: 0 for no effect and ±100 for the full control effect; potency is the fitted concentration of half-maximal effect.

SMILES	IMPase Li cell	KinaseGlo FLuc	HPGD inh	Lamin A splicing	ALDH1A1 block
CC1CCCC(C)N1/N=C/C=C/c1ccccc1[N+](=O)[O-] (stereo not given)	27.3%	1.7%	.	-15.5%[46 µM]	3.55µM*
CCCNC(=O)NC(=O)COC(=O)c1ccc(S(=O)(=O)N(C)c2ccccc2OC)cc1	27.1%	-0.2%	.	?	12.6µM*
CC(C)N(CC#CCC1(O)c2ccccc2-c2ccccc21)CCO	9.8%	2.2%	-9.1%	-11.3%	20µM*
CC(CCc1ccccc1)NC(=O)C1CCN(C(=O)c2sccc2-n2cccc2)CC1 (stereo not given)	6.5%[38.3 µM]	-0.2%	-9.1%	-2.4%	0.355µM*
CC(=O)NC(C)C(=O)OCC(=O)Nc1ccc(Br)cc1 (stereo not given)	-7.4%[38.3 µM]	5.2%	-10.8%	-0.4%	?
O=C(/C=C/c1ccc(Cl)cc1)NC(=S)Nc1ccc(N2CCOCC2)c(Cl)c1	.	.	.	-11.3%	14.1µM*
CC1SC(c2ccccc2)N(CC(O)c2ccc([N+](=O)[O-])cc2)C1=O (stereo not given)	7.7%	-1.2%	.	.	3.7%
O=C(Nc1ccc(O)cc1)c1ccc2c(c1)C(=O)N(Cc1ccco1)C2=O	-6.3%	-0.9%	-8.9%	2.1%	14.1µM*
CCOC(=O)C1=C(C)OC(N)=C(C#N)C1c1cccc(C)c1 (stereo not given)	1.1%	-2.7%	.	.	?
C=CC(C)n1c(Br)nc2c1c(=O)[nH]c(=O)n2C (stereo not given)	-16.7%[38.3 µM]	-4.4%	2.3%	-6.5%	9.3%
O=C(CSc1nc2ccccc2s1)NC1CCCc2ccccc21 (stereo not given)	9.7%	2.8%	11.2µM*	?	?
COC(=O)[C@@]1(Cc2ccccc2)[C@H]2c3cc(C(=O)N(C)C)n(CCF)c3C[C@H]2CN1C(=O)c1ccccc1	1.0%	2.4%	-3.1%	.	0.1%
CCOC(=O)c1[nH]c(C)c(CN(C(C)=O)c2ccc(OCC)cc2)c1C	34.4%	0.6%	.	7.5%[9.22 µM]	?
CC(C)N(CCC(=O)c1ccc2ccccc2c1)Cc1ccccc1	13.1%	-1.8%	?	?	0.282µM*
COc1ccccc1NS(=O)(=O)c1cccc(C(=O)NN)c1	-3.4%[38.3 µM]	-0.5%	-5.2%	9.5%	3.98µM*
O=C(Nc1ccc2c(c1)OCCO2)c1ccccn1	-3.9%	12.6µM*	.	1.5%[46 µM]	4.5%
Cc1ccccc1CNc1nc(N(C)C)nc2c1cnn2C	.	.	.	5.1%[46 µM]	.
CCS(=O)(=O)Nc1ccc(Cc2ccc(NS(=O)(=O)CC)cc2)cc1	10.0%[38.3 µM]	-2.4%	5.62µM*	?	1.7%
N=c1ccn(Cc2ccc(Cl)cc2)cc1	14.4%[38.3 µM]	-2.6%	-11.9%	?	25.1µM*
COc1ccc(C(=O)OCc2cc3cccc(C)c3[nH]c2=O)cc1	10µM*	1.4%	-14.2%	?	?
Cc1cc(C)c2c(=O)n(CC(=O)N3CCC(Cc4ccccc4)CC3)sc2n1	4.4%	5.9%	4.47µM*	-4.2%	7.08µM*
COc1ccc2nc3oc(C(=O)Nc4cccc(C(F)(F)F)c4)cc3cc2c1	.	.	.	-5.1%[46 µM]	.
CCc1ccc(CC(=S)N2CCOCC2)cc1	5.9%	-2.2%	.	.	-6.1%
COc1ccccc1/C=C\C=N\n1c(C2CCCCC2)n[nH]c1=S	8.8%[38.3 µM]	1.7%	14.1µM*	-2.1%[0.0737 µM]	?
CCCc1cc(-c2n[nH]c(=S)n2-c2cccc(C)c2)cs1	-0.3%	1.0%	.	-12.2%[9.22 µM]	?
SMILES	IMPase Li cell	KinaseGlo FLuc	HPGD inh	Lamin A splicing	ALDH1A1 block
Cc1ccc(CCNC(=O)CN2N=C(c3ccc(C)cc3)CCC2=O)cc1	.	.	.	-3.8%[46 µM]	.
COc1ccc(CCNC(=O)c2cc(Sc3cccc(Cl)c3)nc3ccccc23)cc1OC	.	.	.	-17.3%[46 µM]	.
CCC(Sc1nc2ccc(N)cc2s1)C(=O)Nc1nccs1 (stereo not given)	56.4%[38.3 µM]	-0.6%	25.1µM*	0.1%	7.94µM*
CCOC(=O)C1C(=O)NC(SCC(=O)Nc2nccs2)=C(C#N)C1c1ccccc1OCC (stereo not given)	3.0%	2.7%	12.6µM*	-3.6%	6.31µM*
Cc1nnc(SCC(=O)N2CCN(C(=O)c3ccco3)CC2)n1-c1ccccc1	0.2%	-3.0%	.	.	28.2µM*
O=C(COc1ccccc1[N+](=O)[O-])N/N=C/c1ccc(O)c([N+](=O)[O-])c1	12.9%	-0.3%	.	-1.1%[46 µM]	25.1µM*
N#C/C(=N\Nc1ccc(S(=O)(=O)N2CCc3ccccc32)cc1)C(N)=S	11.4%	-0.1%	.	?	6.31µM*
NNC(=O)C12CC3CC(C1)CC(n1ncnn1)(C3)C2	-5.5%	-3.4%	-2.4%	-8.2%	3.55µM*
O=C(c1cnn(C(=O)c2ccccc2)c1)c1ccccc1O	-3.1%	-4.8%	-18.1%	5.8%	2.24µM*
Cc1ccccc1C(=O)NCCCc1ccccc1	-5.1%	-0.2%	14.1µM*	4.9%	-7.7%
Cc1ccc2c(c1)C(Cc1ccccc1F)C(=O)N2 (stereo not given)	.	.	.	9.3%[46 µM]	.
COc1ccc(/C=C/C(=O)Nc2ccccc2C(=O)O)cc1	0.2%	-14.8%	.	.	-9.6%
Cc1ccc(NC(=O)CCSc2ccccn2)cc1	1.6%	-3.7%	-17.2%	-6.9%	-12.3%
Cc1ccc2c(c1)C(CCN)C(=O)N2Cc1ccccc1 (stereo not given)	1.8%[38.3 µM]	3.2%	-6.1%	8.7%	31.6µM*
Fc1cccc(Cl)c1Cn1nnc2c(N3CCC4(CC3)OCCO4)ncnc21	0.5%[38.3 µM]	-5.0%	-11.6%	?	15.8µM*
COc1ccc(NC(=O)C2CCOC(C)(C)C2)cc1 (stereo not given)	.	.	.	.	-11.0%
COCC(=O)N1CCC[C@@]2(CCN(Cc3ccccc3)C2)C1	-6.2%	-3.9%	-4.8%	.	-4.4%
Cc1ccc(OC(C)C(=O)N2CCN(CCc3ccncc3)CC2)cc1C (stereo not given)	.	.	.	5.2%[46 µM]	.
NC(=O)c1c(NC(NC(=O)c2ccco2)C(=O)c2ccc(Cl)cc2)sc2c1CCCC2 (stereo not given)	3.1%[38.3 µM]	-1.4%	-20.4%	-5.2%	17.8µM*
CC(C)N1CCC(N2CCN(C/C=C/c3ccccc3)CC2CCO)CC1 (stereo not given)	4.3%	-6.4%	.	.	0.1%
CCOC(=O)c1c(N)sc2c1CCC(C)C2 (stereo not given)	-5.1%[38.3 µM]	-3.3%	?	?	12.6µM*
CN(C)c1ccc(/C=C/c2cc[n+](C)cc2)cc1	37.4%[38.3 µM]	-14.5%	-5.8%	?	14.1µM*
COC(=O)C1=C(C)N=C2SCCC(=O)N2C1c1ccc(OC(=O)c2ccco2)cc1 (stereo not given)	14.3%	1.6%	-19.2%	5.6%	-6.4%
CCCC[C@@H]1C[C@H]1C(NC(=O)c1cccs1)c1ccc(Cl)cc1 (stereo not given in full)	15.7%	-0.5%	-14.3%	.	-4.1%
Cc1ccccc1Cn1c(O)c(N=NC(=S)Nc2ccccc2F)c2ccccc21	-1.0%	-2.1%	.	?	31.6µM*
CC1(C)Oc2ccc(NC(=O)c3ccco3)cc2O1	-39.0%[38.3 µM]	-26.0%	?	-1.3%	-12.1%
CCC(C(=O)Nc1nnc(-c2ccco2)s1)c1ccccc1 (stereo not given)	.	.	.	-0.5%	?
